Compound activity (PubChem BioAssay)
In the library only some 5.9% were active in any assay of this set; here they are far more common.
ALR H2O2 inh: blocks human ALR sulfhydryl oxidase activity; P55789; purified ALR, DTT oxidation, H2O2 HRP-luminol luminescence; inhibition, % (test concentration not listed); hit rate 3.8% among 290,000;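 active = mean replicate inhibition above about 79%, with every replicate also reaching it, limit read from the data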
Target sequence (P55789 whole entry, looked up): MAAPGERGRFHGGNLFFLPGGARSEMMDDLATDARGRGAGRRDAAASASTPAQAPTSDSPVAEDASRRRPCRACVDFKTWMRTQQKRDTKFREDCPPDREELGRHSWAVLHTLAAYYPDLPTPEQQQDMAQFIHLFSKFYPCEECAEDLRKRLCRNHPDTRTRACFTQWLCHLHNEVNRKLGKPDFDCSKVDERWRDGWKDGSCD
LANA-H2A inh: blocks KSHV LANA binding to histone H2A/H2B. inhibition, % (no concentration beside the values). AID 2629. Q9QR71. hit rate 0.6% among 320,000. cell-free LANA-H2A/H2B peptide, fluorescence polarization; in the data active = inhibition mostly above about 10%, no sharp cut-off; inactive = mostly below about 6.7%
PRMT1 inh: inhibitors of human PRMT1; hit rate 1.3% among 370,000; inhibition, % at 2.79 µM; recombinant PRMT1, activity-based probe fluorescence polarization; Q99873; AID 652257;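 active = inhibition above about 21% made by adding two undisclosed values, limit read from the data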
Rtt109 HAT inh: inhibitors of Candida albicans Rtt109/Vps75 histone acetyltransferase | Q5AAJ8 | hit rate 0.16% among 330,000 | AID 540336 | purified Rtt109/Vps75, ThioGlo CoA-SH fluorescence, 4 h | inhibition, % at 34.9 µM;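 active = inhibition of at least 50% in every replicate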
Target sequence (Q5AAJ8 whole entry, looked up): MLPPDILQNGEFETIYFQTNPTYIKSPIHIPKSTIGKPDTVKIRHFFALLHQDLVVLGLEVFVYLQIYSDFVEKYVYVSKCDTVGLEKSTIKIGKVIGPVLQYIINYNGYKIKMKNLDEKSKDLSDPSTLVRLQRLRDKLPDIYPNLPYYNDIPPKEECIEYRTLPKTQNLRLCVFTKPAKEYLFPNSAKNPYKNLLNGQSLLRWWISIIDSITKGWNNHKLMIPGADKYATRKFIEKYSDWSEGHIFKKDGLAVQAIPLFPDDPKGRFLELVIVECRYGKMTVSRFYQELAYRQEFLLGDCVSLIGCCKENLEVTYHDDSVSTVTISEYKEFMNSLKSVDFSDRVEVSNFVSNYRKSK
rCAG RNA binder: r(CAG) repeat RNA binding; hit rate 1.3% among 370,000; inhibition, % at 3 µM; TO-PRO-1 dye displacement fluorescence;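 active = inhibition above the plate cutoff, the mean of all test compounds on that plate plus 3 SD, cut at about 35% in these data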;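 note: 0% = DMSO alone and 100% = 100 µM mitoxantrone as full dye displacement; higher means more dye released from RNA so lower well fluorescence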
ABHD5 PLIN5 PPI: blocks binding of human ABHD5 to perilipin-5; inhibition, % at 4 µM; Split G. princeps luciferase complementation, luminescence, 4 h; Q00G26+Q8WTS1; AID 602281; hit rate 0.78% among 360,000;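 active = inhibition above the mean inhibition across every tested compound plus 3 SD, cut at about 22% in these data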;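 note: 0% = DMSO only wells and the 100% control is not disclosed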
Starred values were filed as active, the others as inactive; x = no result shown; ! = not confirmed by another sample.

SMILES	ALR H2O2 inh	LANA-H2A inh	PRMT1 inh	Rtt109 HAT inh	rCAG RNA binder	ABHD5 PLIN5 PPI
COc1ccc(OC)c(NC(=O)COC(=O)Cc2ccc(-c3ccccc3)cc2)c1	-11.3	-1.8	-2.4	0.5	8.0	-0.7
O=C(Nc1ccccc1)c1ccccc1NC(=O)[C@H]1CCCC[C@H]1C(=O)O	5.4	11.0	-1.3	0.5	2.0	-0.6
O=C(CN1CCN(S(=O)(=O)c2ccc(Br)cc2)CC1)c1ccc(O)c(O)c1	96.3*	6.4	1.6	6.7	8.6	7.5
Cc1ccc(S(=O)(=O)/N=C2/NC(=O)/C(=C/c3cccnc3)S2)cc1	10.7	1.6	-1.7	9.0	15.1	-1.1
Cc1ccc(NS(=O)(=O)c2ccccc2)c([N+](=O)[O-])c1	x	x	0.8	3.7	3.0	2.2
Cc1ccc(S(=O)(=O)NNC(=O)c2ccc(F)cc2)cc1	30.4	7.0	-2.9	-19.6	1.8	0.3
COc1ccc(NC(=O)CN(C)C(=O)Cc2ccc(S(=O)(=O)N3CCOCC3)s2)cc1	-19.9	1.1	4.8	2.6	13.1	-3.5
Cc1ccc(Oc2ccc(C(=O)NC3CCSC3=O)cn2)cc1 (stereo not given)	98.5*	-3.4	-0.1	-13.8	-2.5	-3.8
CC(=O)Oc1cc(C(=O)OCC(=O)N2CCc3ccccc3C2)cc(OC(C)=O)c1OC(C)=O	65.4	0.2	6.6	-10.6	14.5	1.3
COc1ccc(Cl)cc1C(=O)N1CCN(Cc2ccc3c(c2)OCO3)CC1	-18.6	14.3*	5.3	5.8	-7.9	2.2
c1ccc(Nc2nc(CSc3ncn[nH]3)cs2)cc1	93.6*	2.1	-2.4	3.7	1.1	-6.7
CCOC(=O)N1CCN(C(=O)c2ccc3c(c2)N(Cc2ccc(F)cc2)CCS3)CC1	97.6*	-3.0	1.4	0.1	-1.4	0.9
O/C=c1\ccc2cccc3nc(C(F)(F)F)nc1c23	-101.1	0.7	40.1*	-7.1	-84.7	-9.0
COc1ccc(/C=C(\C#N)C(=O)NCc2ccccc2)cc1O	x	-6.1	-6.7	14.2	-3.5	6.4
O=C(C[C@H]1C[C@H](C(=O)N2CCOCC2)[C@@]2(CCC3CCCC3)c3[nH]c4cc(-c5ccco5)ccc4c3CCN2C1=O)NCCN1CCOCC1	x	x	1.1	-13.2	7.7	16.7
COc1ccc(NC(=O)CC2C(=O)N(c3ccc(Cl)cc3)C(=S)N2CCc2ccncc2)cc1 (stereo not given)	-6.0	-0.7	x	7.3	x	5.8
COC(=O)C1=C(C)N(Cc2cccc(C(F)(F)F)c2)C(=NCC2CC2)NC1c1ccccc1 (stereo not given)	x	x	-0.6	x	6.9	x
COC(=O)CC1(C(=O)OC)Oc2ccccc2C(=O)N1c1ccc(F)cc1F (stereo not given)	-4.9	2.8	-2.5	57.2*	-5.5	6.6
O=C(COc1ccccc1)NNc1nc2ccccc2s1	99.2*	0.6	8.1	-3.2	11.8	-7.1
Cn1c(SCC(=O)Nc2ccccc2-c2ccccc2)nnc1-c1cnccn1	x	x	-6.8	x	5.0	x
O=C1C(Cl)=C(Nc2ccc(O)cc2)C(=O)c2ccccc21	33.1	0.3	36.3*	4.7	0.8	1.1
O=C(Nc1ccccc1N1CCOCC1)c1cc(F)cc(F)c1	x	-1.6	-4.8	-2.4	-4.7	-1.4
Cc1ccccc1Oc1cc(-n2ncc(Cl)c(Cl)c2=O)ncn1	96.9*	5.1	6.8	-2.5	-3.9	9.2
CC1CN(c2nc(-c3ccc(Br)cc3)nnc2-c2ccccc2)CC(C)N1 (stereo not given)	97.0*	-3.8	-5.4	14.3	-6.1	15.9
CC1CN(C(=O)CCC(=O)NCc2ccc(Cl)cc2)c2ccccc2S1 (stereo not given)	-6.9	6.7	-0.1	0.3	0.1	-1.6
SMILES	ALR H2O2 inh	LANA-H2A inh	PRMT1 inh	Rtt109 HAT inh	rCAG RNA binder	ABHD5 PLIN5 PPI
CCn1c(Cc2cccs2)nnc1SCC(=O)c1ccc(Cl)cc1	x	x	-1.0	x	3.1	x
COC(=O)c1ccc(COc2ccccc2/C=C(\C#N)C(=O)Nc2ccc(C)cc2)cc1	-8.6	-0.5	2.7	0.9	-1.7	0.8
Cc1cn([C@H]2C[C@H](N=[N+]=[N-])[C@@H](CO)O2)c(=O)[nH]c1=O	x	15.1*!	-2.7	-7.4	0.7	0.2
Cc1ccc(-c2nn(Cc3ccccc3)cc2/C=C/C(=O)O)cc1	3.1	0.0	0.9	6.8	2.6	-1.6
Cc1ccc(CNC(=O)CSc2nc3c(sc4ccccc43)c(=O)n2CCCN2CCCC2)cc1	98.8*	-0.8	7.8	-91.5	8.1	2.8
CCCOC(=O)C1=C(C)NC2=C(C(=O)CCC2)C1c1ccc(N(C)C)cc1 (stereo not given)	90.7*	-3.4	3.4	11.5	-0.2	3.9
Cc1cccc(-c2nnc(SCC(=O)c3ccc(F)cc3)n2C)c1	x	x	-0.7	x	2.3	x
Nc1ccccc1O	-39.8	0.2	x	-5.8	x	-9.1
CC(C)C(NC(=O)c1ccc(Cl)cc1Cl)C(=O)N1CCC1 (stereo not given)	0.5	1.7	-2.8	-16.3	-0.6	11.1
CC(=O)Nc1ccc(NC(=O)CSc2nnnn2-c2ccc(F)cc2)cc1	98.3*	2.0	-2.7	5.4	-1.3	-5.4
CC(C)(C)n1nnnc1C(c1cccnc1)N1CCN(c2cccc(C(F)(F)F)c2)CC1 (stereo not given)	-1.9	-3.1	0.5	6.4	1.6	3.4
CN1C(c2ccc(F)cc2)=CS/C1=C(/C#N)c1nnc(N2CCOCC2)n1-c1ccccc1	98.3*	5.7	1.7	x	-1.9	1.5
C/C=C/c1cccc(-c2nc(C(=O)NC3CCCC3)cc3c2[C@@H](CCO)N(S(=O)C(C)(C)C)C3)c1 (stereo not given in full)	x	x	-0.4	x	8.5	-10.2
Oc1ccc(/C(Cc2ccccn2)=N\Nc2ccccc2)c(O)c1	99.0*	-0.8	3.8	3.7	13.5	-0.1
Cc1ccc(S(=O)(=O)Nc2nc(C)c(NC(=O)OCCCl)s2)cc1	98.3*	3.3	2.7	2.0	11.9	-9.2
COc1cc(/C=N/N(C)c2ccccc2)cc(Cl)c1O	98.9*	-7.2	7.2	8.1	15.0	-2.1
C/C(=N\Nc1cccc(Cl)c1)c1ccncc1	99.5*	-0.5	-0.1	2.6	2.8	4.3
O=C(CCOc1ccccc1)Nc1ccc([N+](=O)[O-])cc1	-20.3	14.6*	0.0	x	0.4	-7.8
CCN1/C(=C/c2ccc3cc(C)ccc3[n+]2C)Sc2ccc3sccc3c21	x	x	-0.5	0.1	11.5	14.4
CN(CCO)C1CN(Cc2cn(Cc3ccccc3F)nn2)S(=O)(=O)C1 (stereo not given)	x	x	-1.6	x	-1.5	x
Cc1ccc(NC(=O)Cn2c(CCC(=O)O)ccc2-c2cccs2)cc1	17.7	-0.8	8.2	-4.3	20.2	3.0
O=c1cc(CSc2ccc(Cl)cc2)nc(-c2ccccn2)[nH]1	-10.7	2.8	-2.0	-9.5	1.1	-3.7
CC(C)c1nnc(NC(=O)C2CCCCC2)s1	0.5	1.8	-6.2	-5.6	0.9	0.0
CC(C)n1c(NCc2ccccc2O)nc2ccccc21	97.7*	-4.1	-2.5	-1.0	-6.6	1.5
COc1ccc(S(=O)(=O)CCC(=O)N2CCN(c3ccc(C(C)=O)cc3)CC2)cc1	-4.3	13.1*	0.1	-0.5	-3.6	5.3
CCCC(=O)N(c1ccc2oc(=O)sc2c1)S(=O)(=O)c1ccccc1	4.0	-1.2	49.8*	34.0	11.8	8.5
CCN(CC)CCC(c1ccc(N(C)C)cc1)c1c(O)cc(OC)cc1OC (stereo not given)	99.4*	-1.0	-2.1	3.0	1.8	0.3
O=C(Cn1nnc(-c2ccc(F)cc2)n1)NC(=O)NC1CCCCC1	x	x	-6.1	x	0.3	-7.3
Cc1ccc(N2CCN(CCCN3C(=O)C4CCCN4C3=O)CC2)cc1 (stereo not given)	98.3*	5.5	2.2	1.8	-5.2	-4.9
CC(=O)Nc1cccc(NC(=O)CSc2ncc(-c3ccc(Cl)cc3)n2Cc2ccco2)c1	91.5*	-5.5	2.6	0.4	2.4	-3.6
